Compound activity (PubChem BioAssay)
DRD3 agonist = qHTS of D3 Dopamine Receptor Agonist: qHTS; D(3) dopamine receptor (Homo sapiens), P35462; max activation, %; D3R DiscoveRx beta-arrestin cells, luminescence, 90 min; AID 652048, 2013; 0.58% of 410,000 active; in the data active = max activation above about 30%; also: 0% is about no effect
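Agonist-mode cell screen: cells plated at 1500/well and incubated overnight at 37 °C, then exposed to library compounds for 90 min at 37 °C. Detection reagent was added for 30–60 min at room temperature, and luminescence was read.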
D1 ag = Allosteric Agonists of the Human D1 Dopamine Receptor: qHTS. HEK293 T-REx D1 cells, calcium flux, agonist mode. activation, % at 2 µM. 1% of 360,000 active; in the data active = activation above about 30%; also: 0% is about no effect
Target sequence (P21728 whole entry, looked up): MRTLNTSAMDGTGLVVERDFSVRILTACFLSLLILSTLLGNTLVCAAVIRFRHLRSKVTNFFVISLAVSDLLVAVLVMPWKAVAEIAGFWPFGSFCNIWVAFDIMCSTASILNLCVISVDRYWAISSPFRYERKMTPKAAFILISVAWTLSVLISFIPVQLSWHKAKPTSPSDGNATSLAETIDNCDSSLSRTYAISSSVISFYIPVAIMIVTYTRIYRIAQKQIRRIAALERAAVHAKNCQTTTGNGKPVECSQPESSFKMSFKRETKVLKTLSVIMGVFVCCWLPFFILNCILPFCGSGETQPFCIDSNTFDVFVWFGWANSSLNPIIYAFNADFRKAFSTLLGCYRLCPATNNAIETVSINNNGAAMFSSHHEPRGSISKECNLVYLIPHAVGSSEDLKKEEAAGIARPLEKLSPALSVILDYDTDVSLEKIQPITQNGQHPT
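Agonism was scored from calcium flux recorded over 180 s (1 read/s) after pintool compound addition, following a 10-cycle baseline. Cells were inducible force-coupled HEK293 TREx D1, plated overnight at 30 C and loaded with no-wash calcium dye.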
DRD3 antagonist = qHTS of D3 Dopamine Receptor Antagonist: qHTS; 2.5% of 360,000 active; D3R cells, DiscoveRx beta-arrestin luminescence, antagonist mode; hits give low values; max response, negative = inhibition, %; D(3) dopamine receptor (Homo sapiens), P35462; in the data active = max response below about -50%; also: % is scaled to controls: 0 for no effect and ±100 for the full control effect
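Cells expressing the human receptor were seeded at 1500 cells/well, incubated overnight at 37 degrees C in 5% CO2, then exposed to library compounds with dopamine controls for 90 minutes at 37 degrees C before luminescent detection.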
D1 antag = Antagonist of Human D 1 Dopamine Receptor: qHTS; D(1A) dopamine receptor (Homo sapiens), P21728; HEK293 TREx D1 cells, calcium flux, dopamine EC80; hits give low values; activity change, negative = inhibition, % at 10 µM; 3.2% of 360,000 active; in the data active = activity change below about -30%; also: % is scaled to controls: 0 for no effect and ±100 for the full control effect
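Tetracycline-induced HEK293 Trex D1 cells, force-coupled to calcium, dye-loaded; compounds added and read 180 s, then EC80 dopamine added and calcium flux tracked kinetically another 180 s.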
D1 potentiator = Potentiators of Human D1 Dopamine Receptor: qHTS; HEK293 TREx D1 cells, calcium flux, dopamine EC20 potentiation; 0.036% of 360,000 active; potentiation, % at 10 µM; D(1A) dopamine receptor (Homo sapiens), P21728; in the data active = potentiation above about 30%; also: 0% is about no effect
Starred values were filed as active, the others as inactive. Hits are enriched below; roughly 6% of the tested compounds scored in any of these assays.

Results for COc1ccc(S(=O)(=O)NCCc2csc3nc(-c4ccc(OC)c(OC)c4)nn23)cc1C ?
DRD3 agonist: 2; D1 ag: -4; D1 potentiator: -2

Results for Cc1ccc(Nc2nc(-c3cccnc3)cs2)cc1Cl ?
DRD3 agonist: 5; D1 ag: 6; DRD3 antagonist: 5; D1 antag: -4; D1 potentiator: -5

What do the screens show for `CCCNC(=O)CSc1nccn1Cc1ccc(OC)cc1`?
DRD3 agonist: -4; D1 ag: 4; DRD3 antagonist: 0; D1 antag: -13; D1 potentiator: -2

Results for CC(=O)OCCn1c(C)[n+](CCOC(C)=O)c2cc(Cl)c(Cl)cc21 ?
DRD3 agonist: 3; D1 ag: 0; DRD3 antagonist: -1; D1 antag: 12; D1 potentiator: -8

Results for CCSc1ncc(Cl)c(C(=O)N(Cc2ccccc2Cl)C2CCS(=O)(=O)C2)n1 (centres undefined) ?
DRD3 agonist: -19; D1 ag: 1; D1 antag: 1; D1 potentiator: -1

Results for CCOc1cc(CNCCCN2CCOCC2)cc(Br)c1OCc1ccccc1Cl ?
DRD3 agonist: -14; D1 ag: 67*; DRD3 antagonist: -12; D1 antag: -12; D1 potentiator: 0

How did COC(=O)c1cc2oc3ccccc3c2n1Cc1nc(-c2cccc(Cl)c2)oc1C do in these assays?
DRD3 agonist: -24; D1 ag: 4; D1 antag: -3; D1 potentiator: -5

What do the screens show for `CCN(CC)CCNC(=O)c1ccc2c(c1)NC(=O)C(CS(=O)(=O)Cc1ccc(F)cc1Cl)N2` (centres undefined)?
DRD3 agonist: -10; D1 ag: 3; D1 antag: 2; D1 potentiator: 2

Results for CCOc1ccc(-c2nc(CSCC(=O)NC3CCN(Cc4ccccc4)CC3)c(C)o2)cc1 ?
DRD3 agonist: -5; DRD3 antagonist: -117*

How did COc1cccc(C2C(C(=O)c3cccs3)=C(O)C(=O)N2c2cc(C)on2)c1 (centres undefined) do in these assays?
DRD3 agonist: 10; D1 ag: 0; DRD3 antagonist: -55*; D1 antag: -4; D1 potentiator: -4

What do the screens show for `O=C(OCc1ccccc1)c1ccc(NCc2cc(O)ccc2O)cc1`?
DRD3 agonist: -8; DRD3 antagonist: -68*

Results for CCOc1cc(C)c(C(C)C)cc1S(=O)(=O)N1CC(C)OC(C)C1 (centres undefined) ?
DRD3 agonist: -1; D1 ag: 2; DRD3 antagonist: 11; D1 antag: 3; D1 potentiator: -1

What do the screens show for `CSc1ccccc1NC(=O)C1=CC(c2ccc3c(c2)OCO3)=NS(=O)(=O)N1C`?
DRD3 agonist: 3; D1 ag: 0; D1 antag: -6; D1 potentiator: -1

Results for O=C(CCCN1C(=O)NC2(CCCC2)C1=O)Nc1ccc(F)cc1 ?
DRD3 agonist: 5; D1 ag: 0; DRD3 antagonist: -24; D1 antag: -38*; D1 potentiator: -7

Results for Cn1nnc2c(N3CCN(c4ccccc4F)CC3)ncnc21 ?
DRD3 agonist: -3; D1 ag: 6; D1 potentiator: -2

How did Fc1ccc(OCCOCCN2CCCC2)cc1 do in these assays?
DRD3 agonist: -12; DRD3 antagonist: -3

Results for CCN(CC)CCSc1nnc2c3cc(F)ccc3n(CC)c2n1 ?
DRD3 agonist: -22; D1 ag: 0; D1 antag: -18; D1 potentiator: -3

What do the screens show for `CCOC(=O)c1c(/C=N/Nc2ccccc2)c2sc(C)cc2n1C`?
D1 ag: -1; D1 antag: 8; D1 potentiator: 10

What do the screens show for `Cc1ccc(S(=O)(=O)N2CCN(C(=O)c3c(C)nn(-c4ccccc4)c3Cl)CC2)cc1`?
DRD3 agonist: -14; D1 ag: -1; DRD3 antagonist: -71*; D1 antag: -16; D1 potentiator: -1

How did COc1ccc(NC(=O)c2ccc(CN3CCc4ccccc4C3)cc2)c(OC)c1 do in these assays?
DRD3 agonist: -29; D1 ag: 1; DRD3 antagonist: -101*; D1 antag: -35*; D1 potentiator: -20
